Here are results for 17 compounds from PubChem BioAssay (EPA / NIEHS).

Active and inactive are the calls of the source. How the source made its calls: active means hit-call score of the fitted dose curve at least 0.9, where 1 is the maximum; inactive means score below 0.9.

Holding throughout (conditions): mRNA level, 48 h; actives raise or lower the signal
Read-out in test [1]: Bcl-2 (BID) gene, BID (gene 637)
As to the kind of experiment: LTEA_HepaRG_BID: Life Technologies and Expression Analysis (LTEA) Assay for Bcl-2 (BID) gene using HepaRG (AID 2283476). In short, it runs like this:
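Duplicate 48 h treatments of HepaRG cells in serum-free induction medium spanned 100 uM downward in half-log steps, 0.5% DMSO. Transcript change quantified by qRT-PCR against three housekeeping genes, fitted up or down versus DMSO.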

Read-out in the next test: Caspase-3 (Homo sapiens) (UniProt P42574)
As to the kind of experiment: LTEA_HepaRG_CASP3: Life Technologies and Expression Analysis (LTEA) Assay for cysteine-aspartic acid protease (CASP3) using HepaRG (AID 2283477). In short, it runs like this: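 HepaRG, 48 h exposure, 8 conc. (top 100 uM, half-log steps, duplicate), 0.5% DMSO vehicle; qRT-PCR of CASP3 transcript, housekeeping-normalised (ACTB/GAPDH/POLR2A); bidirectional curve fit vs DMSO baseline.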

Read-out in test [2]: Cytochrome P450 (CYP1A2), CYP1A2 (gene 1544)
Description: LTEA_HepaRG_CYP1A2: Life Technologies and Expression Analysis (LTEA) Assay for Cytochrome P450 (CYP1A2) using HepaRG (AID 2283479). The procedure, abridged:
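HepaRG, 48 h exposure, top 100 uM, half-log 8-pt, 0.5% DMSO vehicle, duplicates. Readout: TaqMan qRT-PCR of CYP1A2 mRNA, housekeeping-normalized (ACTB/GAPDH/POLR2A). Gain/loss fit relative to DMSO baseline.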

Read-out in test [3]: Cytochrome P450 (CYP2B6), CYP2B6 (gene 1555)
Description: LTEA_HepaRG_CYP2B6: Life Technologies and Expression Analysis (LTEA) Assay for Cytochrome P450 (CYP2B6) using HepaRG (AID 2283481). In short, it runs like this:
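Read-out is CYP2B6 mRNA by TaqMan qRT-PCR, normalized to three housekeeping genes and fitted bidirectionally against 0.5% DMSO baseline. Human HepaRG cells received test chemicals for 48 h, top concentration 100 uM, half-log dilutions.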

Read-out in test [4]: Cytochrome P450 2C19 (Homo sapiens) (UniProt P33261)
Description: LTEA_HepaRG_CYP2C19: Life Technologies and Expression Analysis (LTEA) Assay for CYP2C19 using HepaRG (AID 2283482). The procedure, abridged:
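HepaRG, 48 h chemical exposure, 8-pt half-log series from 100 uM in 0.5% DMSO, duplicates. Readout: CYP2C19 mRNA by TaqMan qRT-PCR, housekeeping-normalized. Bidirectional fit vs DMSO baseline; phenobarbital 1mM as induction control.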

Read-out in a further test: CYP2C8 (gene 1558)
Description: LTEA_HepaRG_CYP2C8: Life Technologies and Expression Analysis (LTEA) Assay for CYP2C8 using HepaRG (AID 2283483). The procedure, abridged: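 This is a transcriptional endpoint in HepaRG cultures: 48 h exposure, highest concentration 100 uM. CYP2C8 mRNA is quantified by TaqMan qRT-PCR.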

Read-out in another test: CYP2C9 (gene 1559)
Description: LTEA_HepaRG_CYP2C9: Life Technologies and Expression Analysis (LTEA) Assay for CYP2C9 using HepaRG (AID 2283484). The procedure, abridged: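 Eight-point concentration-response (highest 100 uM, half-log dilutions) in HepaRG cells for 48 h; CYP2C9 expression by qRT-PCR normalized to ACTB, GAPDH, POLR2A. Bidirectional fit, DMSO baseline.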

Read-out in a further test: CYP2E1 (gene 1571)
As to the kind of experiment: LTEA_HepaRG_CYP2E1: Life Technologies and Expression Analysis (LTEA) Assay for CYP2E1 using HepaRG (AID 2283485). The procedure, abridged: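 CYP2E1 transcript measured by Fluidigm qRT-PCR against three housekeeping genes in human HepaRG cells treated 48 h (top 100 uM, half-log steps, 0.5% DMSO vehicle). Gain or loss fitted relative to DMSO baseline.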

Read-out in test [5]: cysteine-aspartic acid protease (CASP8), CASP8 (gene 841)
Description: LTEA_HepaRG_CASP8: Life Technologies and Expression Analysis (LTEA) Assay for cysteine-aspartic acid protease (CASP8) using HepaRG (AID 2283480). In short, it runs like this: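 Concentration-response in duplicate up to 100 uM (half-log steps, 0.5% DMSO) on differentiated HepaRG cultures for 48 h. Expression change of CASP8 mRNA is determined by TaqMan qRT-PCR with housekeeping-gene normalization.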

Sequence of Caspase-3 (Homo sapiens) (P42574 whole entry, looked up): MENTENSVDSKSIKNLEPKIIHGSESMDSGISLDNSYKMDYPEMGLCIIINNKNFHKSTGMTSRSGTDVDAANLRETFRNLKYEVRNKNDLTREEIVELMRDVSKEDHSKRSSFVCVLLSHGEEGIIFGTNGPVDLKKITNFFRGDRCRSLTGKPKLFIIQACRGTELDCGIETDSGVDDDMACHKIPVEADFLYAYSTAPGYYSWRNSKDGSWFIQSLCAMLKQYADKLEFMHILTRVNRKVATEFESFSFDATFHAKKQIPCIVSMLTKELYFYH
Sequence of Cytochrome P450 2C19 (Homo sapiens) (P33261 whole entry, looked up): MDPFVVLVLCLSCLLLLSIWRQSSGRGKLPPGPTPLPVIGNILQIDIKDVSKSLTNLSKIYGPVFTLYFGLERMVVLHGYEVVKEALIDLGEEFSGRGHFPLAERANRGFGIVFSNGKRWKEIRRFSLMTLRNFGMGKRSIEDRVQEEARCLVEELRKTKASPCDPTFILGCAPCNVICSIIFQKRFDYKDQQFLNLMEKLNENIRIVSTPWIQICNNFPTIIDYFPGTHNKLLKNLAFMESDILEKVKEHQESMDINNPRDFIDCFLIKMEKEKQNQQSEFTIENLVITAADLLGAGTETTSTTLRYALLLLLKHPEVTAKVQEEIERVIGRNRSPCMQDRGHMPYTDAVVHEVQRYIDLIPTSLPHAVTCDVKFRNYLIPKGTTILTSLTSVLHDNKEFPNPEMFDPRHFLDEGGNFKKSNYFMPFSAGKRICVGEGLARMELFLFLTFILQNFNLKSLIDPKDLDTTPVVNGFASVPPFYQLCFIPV

On to `Cc1oc2c(NC(=O)c3c(Cl)cccc3Cl)cccc2c1C(C)(C)O`, for which the compound was classed as inactive (in test [1]; with Caspase-3 (Homo sapiens)). The half-maximal activity concentration (AC50) in [2] is 12.7 µM (active); in [3], 32.8 µM (active); in test [4], 33.5 µM (active); with CYP2C8 (gene 1558) it was 35.8 µM (active); with CYP2C9 (gene 1559), 33.8 µM (active); with CYP2E1 (gene 1571), 39.7 µM (active).
As to `CN(C[C@@H](CC[N+]12CCC(C3CCCCC3)(CC1)CC2)c1ccc(Cl)c(Cl)c1)C(=O)c1cc(C(F)(F)F)cc(C(F)(F)F)c1`, the compound was classed as inactive (in [1]; in the test with Caspase-3 (Homo sapiens); in test [5]). In addition, the concentration at half-maximal activity (AC50) in test [2] was 11.5 µM (active); in test [3] it was 18 µM (active); in [4] it was 29.9 µM (active); in the test with CYP2C8 (gene 1558) it was 25.4 µM (active); in the test with CYP2C9 (gene 1559) it was 12.9 µM (active); with CYP2E1 (gene 1571), 13.7 µM (active).
For the compound `O=C(O)c1ccccc1-n1cc(C(=O)O)c(=O)c2cc(Nc3c(F)cc(F)cc3Cl)c(Cl)cc21`, the AC50 is 0.01 µM (active) in test [1]; 11.2 µM (active) in [3]; 5.7 µM (active) in [4]; 7.91 µM (active) in the test with CYP2C8 (gene 1558); 25.5 µM (active) with CYP2E1 (gene 1571). Also, the compound was classed as inactive (in the test with Caspase-3 (Homo sapiens); in test [2]; in [5]; with CYP2C9 (gene 1559)).
As for `CN(C)c1ccc(C(=C2C=CC(=[N+](C)C)C=C2)c2ccc(N(C)C)cc2)cc1`, the outcome in test [1] and in [5] was inactive. The half-maximal activity concentration (AC50) was 12.1 µM (active) in the test with Caspase-3 (Homo sapiens); 2.05 µM (active) in test [2]; 3.45 µM (active) in test [3]; 5.94 µM (active) in test [4]; 3.61 µM (active) with CYP2C8 (gene 1558); 3.82 µM (active) with CYP2C9 (gene 1559). Moreover, the AC50 with CYP2E1 (gene 1571) was 2.31 µM (active).
As to `c1ccc2ccccc2c1`, the result (in test [1]; with Caspase-3 (Homo sapiens); in [4]; with CYP2C8 (gene 1558); with CYP2C9 (gene 1559); with CYP2E1 (gene 1571)) was inactive. Also, the AC50 in test [3] was 12.1 µM (active).
Consider `O=c1c(-c2ccc(O)cc2)coc2cc(O)cc(O)c12`, for which the outcome (in test [1]; with Caspase-3 (Homo sapiens); in test [5]; in test [3]; in test [4]; with CYP2C8 (gene 1558)) was inactive. For the same compound, the result with CYP2C9 (gene 1559) and with CYP2E1 (gene 1571) was inactive.
On to `CCCCCCCCCC(=O)O`, for which the result (in [1]; in the test with Caspase-3 (Homo sapiens); in test [2]; in [5]; in test [3]; in test [4]) was inactive. Further, the compound was called inactive in the test with CYP2C8 (gene 1558), with CYP2C9 (gene 1559) and in the test with CYP2E1 (gene 1571).
In the case of `COc1cccc([C@H](O)C2CCN(CCc3ccc(F)cc3)CC2)c1OC`, the compound was called inactive (in test [1]; in the test with Caspase-3 (Homo sapiens); in test [5]; in the test with CYP2C8 (gene 1558); in the test with CYP2C9 (gene 1559)). Also, the AC50 in [3] was 13.9 µM (active); in [4], 50 µM (active); with CYP2E1 (gene 1571), 16.7 µM (active).
`Cc1occc1C(=O)Nc1ccc(C(=O)N2CCC(F)(F)/C(=C\C(=O)N3CCC(N4CCCCC4)CC3)c3ccccc32)cc1`: the result (in test [1]; in the test with Caspase-3 (Homo sapiens); in test [5]) was inactive. For the same compound, the AC50 in test [3] is 47.4 µM (active); in [4], 43.7 µM (active); with CYP2C8 (gene 1558), 56.5 µM (active); with CYP2C9 (gene 1559), 44.2 µM (active); with CYP2E1 (gene 1571), 31.2 µM (active).
`CO[C@H]1/C=C/O[C@@]2(C)Oc3c(C)c(O)c4c(O)c(c(/C=N/N5CCN(C)CC5)c(O)c4c3C2=O)NC(=O)/C(C)=C\C=C\[C@H](C)[C@H](O)[C@@H](C)[C@@H](O)[C@@H](C)[C@H](OC(C)=O)[C@@H]1C`: the call (in [1]; in the test with Caspase-3 (Homo sapiens)) was inactive. In addition, the half-maximal activity concentration (AC50) in [3] was 0.359 µM (active); in test [4], 0.427 µM (active); in the test with CYP2C8 (gene 1558), 0.232 µM (active); in the test with CYP2E1 (gene 1571) it was 1.06 µM (active).
On to `O=C(O)c1ccccc1C(=O)OCc1ccccc1`, for which the compound was called inactive (in test [1]; in the test with Caspase-3 (Homo sapiens); in test [3]; in test [4]; with CYP2C8 (gene 1558); with CYP2C9 (gene 1559)). In addition, the outcome with CYP2E1 (gene 1571) was inactive.
For the compound `CCCCCCCCOc1ccc(C(=O)c2ccccc2)c(O)c1`, the compound was classed as inactive (in test [1]; with Caspase-3 (Homo sapiens); in test [5]; in test [4]; in the test with CYP2C8 (gene 1558); with CYP2C9 (gene 1559)). Also, the outcome in the test with CYP2E1 (gene 1571) was inactive. Moreover, the AC50 in test [3] was 50 µM (active).
In the case of `CCCCCc1ccc(N)cc1`, the call (in test [1]; with Caspase-3 (Homo sapiens); in test [4]; in the test with CYP2C9 (gene 1559); with CYP2E1 (gene 1571)) was inactive. Further, the concentration at half-maximal activity (AC50) in test [3] was 18.8 µM (active); in the test with CYP2C8 (gene 1558), 18.7 µM (active).
On to `CCCCCCCCCCCC[N+](C)(C)C`, for which the call (in test [1]; with Caspase-3 (Homo sapiens); in test [2]; in test [5]) was inactive. The half-maximal activity concentration (AC50) is 92.4 µM (active) in test [3]; 93.6 µM (active) in test [4]; 78.4 µM (active) in the test with CYP2C8 (gene 1558); 91.4 µM (active) in the test with CYP2C9 (gene 1559); 94.1 µM (active) with CYP2E1 (gene 1571).
With `CCCCCCCC[Si](OCC)(OCC)OCC`, the compound was called inactive (in test [1]; with Caspase-3 (Homo sapiens); in test [3]; in test [4]; in the test with CYP2C8 (gene 1558); with CYP2C9 (gene 1559)). The outcome in the test with CYP2E1 (gene 1571) was inactive.
As for `CC(C)(c1cc(Br)c(O)c(Br)c1)c1cc(Br)c(O)c(Br)c1`, the result (in test [1]; in test [2]; in [4]; in the test with CYP2C8 (gene 1558); in the test with CYP2C9 (gene 1559)) was inactive. In addition, the concentration at half-maximal activity (AC50) in [3] is 89.3 µM (active); with CYP2E1 (gene 1571) it was 85.6 µM (active).
For `OC12N=C(c3ccccc3)SC1Cc1cc(Cl)ccc12` (centres undefined), the outcome (in test [1]; in the test with Caspase-3 (Homo sapiens)) was inactive. Besides, the AC50 in test [2] is 1.25 µM (active); in test [3] it was 11.6 µM (active); in test [4], 80.4 µM (active); with CYP2C8 (gene 1558), 39.6 µM (active); with CYP2C9 (gene 1559) it was 37.7 µM (active); in the test with CYP2E1 (gene 1571) it was 16 µM (active).

The term AC50 denotes the concentration giving half of the maximal activity seen.
